Hits are enriched below; roughly 3.4% of the tested compounds scored in any of these assays.
Mito fusion act – qHTS Assay for Small Molecule Inhibitors of Mitochondrial Division or Activators of Mitochondrial Fusion. 0.23% of 320,000 active. S. cerevisiae fusion-defective mutant growth rescue, CellTiterGlo 48 h. Potency, µM (titrated, usually from 46.1 µM), inactives show top-dose growth rescue (activation), most hits filed as activators; note: % of control where 0% means no effect; nearly all actives have a fitted effect of over 45% in size
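Compounds are tested for their ability to restore growth of mitochondrial fusion-defective yeast strains at non-permissive 37C in YPEG medium over 48 hours. Viability is quantified by luciferase luminescence.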
PLK1 PBD inh – qHTS for Inhibitors of PLK1-PDB (polo-like kinase 1 - polo-box domain): Primary Screen. Serine/threonine-protein kinase PLK1 (Homo sapiens), P53350. Plk1 PBD binding of FITC phosphopeptide, fluorescence polarization. Potency, µM, for inactives: max response, negative = inhibition, most hits filed as inhibitors. 2.8% of 360,000 active; note: series mostly up to about 57 µM; % is set by controls: 0 for no effect and ±100 for the full control effect; nearly all actives have a fitted effect of over 65% in size
KAT2A inh – qHTS Assay for Inhibitors of GCN5L2; Histone acetyltransferase KAT2A (Homo sapiens), Q92830; GCN5L2 HAT assay, ThioGlo1 CoA-SH fluorescence; Potency, µM (titrated, usually from 58.9 µM), inactives show at the top dose activity change, negative = inhibition, hits mostly inhibitors; 0.21% of 390,000 active; note: % is set by controls: 0 for no effect and ±100 for the full control effect
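Fluorescence readout, Ex340nm/Em540nm: ThioGlo1 (50uM final) reacts with free CoA thiol released as 20nM GCN5L2 acetylates H3(1-25) peptide (75uM) using acetyl-CoA (70uM). Compound and enzyme sat 15 min beforehand; 20 min room-temperature reaction.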
VDR inh – Inhibitors of the vitamin D receptor (VDR): qHTS; AID 504847, 2011; VDR-SRC2-3 peptide fluorescence polarization, 2 h; Vitamin D3 receptor (Homo sapiens), P11473; 0.93% of 400,000 active; Potency, µM, for inactives: max response, negative = inhibition, actives largely listed as inhibitors; note: % is set by controls: 0 for no effect and ±100 for the full control effect
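The screen uses fluorescence polarization to detect compounds that interfere with recruitment of the SRC2-3 coactivator peptide to VDR; plates are read after 2 h at room temperature.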
GLS inhibitor – qHTS for Inhibitors of Glutaminase (GLS). Glutaminase kidney isoform, mitochondrial (Homo sapiens), O94925. Potency, µM (highest dose often 45.5 µM), without a hit: at the top dose activity change, negative = inhibition, most hits filed as inhibitors. GLS enzymatic activity, qHTS titration. 0.21% of 410,000 active; note: % is set by controls: 0 for no effect and ±100 for the full control effect
Target sequence (O94925 whole entry, looked up, canonical isoform): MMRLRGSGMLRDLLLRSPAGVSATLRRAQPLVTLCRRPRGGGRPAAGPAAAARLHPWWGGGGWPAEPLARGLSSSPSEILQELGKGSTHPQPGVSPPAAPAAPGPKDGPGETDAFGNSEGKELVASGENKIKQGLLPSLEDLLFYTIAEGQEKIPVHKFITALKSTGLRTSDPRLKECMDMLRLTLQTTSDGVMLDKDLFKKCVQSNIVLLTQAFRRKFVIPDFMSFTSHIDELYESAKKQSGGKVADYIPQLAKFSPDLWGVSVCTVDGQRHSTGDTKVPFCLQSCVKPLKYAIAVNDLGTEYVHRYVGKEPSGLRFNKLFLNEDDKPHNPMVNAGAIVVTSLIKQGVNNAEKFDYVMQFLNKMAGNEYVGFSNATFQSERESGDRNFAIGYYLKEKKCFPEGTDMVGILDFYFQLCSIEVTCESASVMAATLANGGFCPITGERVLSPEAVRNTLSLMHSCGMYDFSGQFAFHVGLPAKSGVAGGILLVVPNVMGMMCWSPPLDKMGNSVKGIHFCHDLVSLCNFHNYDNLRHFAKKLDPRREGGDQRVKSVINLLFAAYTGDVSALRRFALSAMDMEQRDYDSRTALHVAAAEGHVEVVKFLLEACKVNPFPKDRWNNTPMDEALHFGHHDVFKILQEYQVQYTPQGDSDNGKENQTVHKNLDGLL
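Enzyme dispensed in phosphate buffer (45 mM, pH 8.2, 0.02% Tween-20), compounds pinned in, then 1 mM L-glutamine solution and the glutamate oxidase–HRP–Amplex Red mix added; fluorescence read immediately and again after 30 min at room temperature.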
PKM2 activator – qHTS Assay for Activators of Human Muscle isoform 2 Pyruvate Kinase | Pyruvate kinase PKM (Homo sapiens), P14618 | purified PKM2, Kinase-Glo ATP luminescence, activation; response scale: 0% is enzyme alone, no compound | Potency, µM (top dose mostly 57.5 µM), without a hit: at the highest dose activation, usual class: activators | 0.34% of 260,000 active; note: % is set by controls: 0 for no effect and ±100 for the full control effect; nearly all actives have a fitted effect of over 55% in size
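Purified hPK-M2 (>95%) run at intermediate activity with 0.1 mM ADP and 0.5 mM PEP in 50 mM imidazole pH 7.2, KCl, MgCl2; 1 h room temperature. ATP formed read by Kinase-Glo luminescence; normalized to uninhibited and no-enzyme controls.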
The depositor's hits bear a star. Calls come from the whole dose curve; as a rule, active = well fitted curve in the direction sought with a large enough effect; inconclusive = small, poorly fitted or top-dose-only effect, or another doubt; inactive = no such curve, though single readings can be large; an effect the other way counts as inactive or inconclusive. Potency is the fitted concentration of half-maximal effect.

Results for O=C(O)C1Nc2c(cccc2C(F)(F)F)C2C=CCC12 (stereo unspecified) ?
Mito fusion act: -7.3%; KAT2A inh: inconclusive

How did O=S(=O)([N-]c1nc2ccccc2nc1-[n+]1ccc(-c2ccncc2)cc1)c1ccccc1 do in these assays?
Mito fusion act: 3.2%; PLK1 PBD inh: 16.8µM*; KAT2A inh: 1.1%; VDR inh: 8.1%; GLS inhibitor: 0.0%; PKM2 activator: 0.5%

How did COc1ccc2nc(C)cc(SCC(=O)N/N=C/c3cccc4ccccc34)c2c1 do in these assays?
Mito fusion act: -0.4%; PLK1 PBD inh: -6.8%; KAT2A inh: 1.5%; VDR inh: -8.9%; GLS inhibitor: 1.0%; PKM2 activator: -2.6%

Results for COc1ccc(CC(=O)n2[nH]c(=O)c3ccccc3c2=O)cc1OC ?
Mito fusion act: -1.3%; PLK1 PBD inh: -2.6%; KAT2A inh: -3.8%; VDR inh: 4.7%; GLS inhibitor: 2.4%; PKM2 activator: -8.2%

What do the screens show for `COC(=O)C1=C(C)N(Cc2ccccc2)C(=NCCCCO)N[C@H]1CCc1ccccc1`?
Mito fusion act: -0.3%; PLK1 PBD inh: -5.4%; KAT2A inh: -2.7%; VDR inh: -8.7%; GLS inhibitor: -2.6%; PKM2 activator: -0.6%

Results for COc1ccccc1NC(=O)c1sc(NC(=O)c2ccco2)c(C#N)c1C ?
Mito fusion act: 2.6%; PLK1 PBD inh: -10.6%; KAT2A inh: 3.7%; VDR inh: -3.4%; GLS inhibitor: 18.5%; PKM2 activator: 0.4%

Results for Cc1ccc(-n2ccnc2SCC(=O)N(CC(C)C)C2CCS(=O)(=O)C2)c(C)c1 (stereo unspecified) ?
Mito fusion act: 0.7%; PLK1 PBD inh: 10.6µM*; KAT2A inh: -3.4%; VDR inh: inconclusive; GLS inhibitor: inconclusive; PKM2 activator: -2.3%

What do the screens show for `O=S(=O)(NC(=NC1CCCCC1)c1ccccc1F)c1ccccc1`?
Mito fusion act: 0.631µM*; PLK1 PBD inh: 6.0%; KAT2A inh: 1.8%; VDR inh: 10.0%; GLS inhibitor: 0.2%

What do the screens show for `COc1cc2c(cc1OC)C1N(CC2)C(=O)CCC12C(=O)CCCC2=O` (stereo unspecified)?
VDR inh: 70.8µM*

How did CC(=O)c1ccc(NC(=O)CNCC(c2ccccc2)N(C)C)cc1 (stereo unspecified) do in these assays?
Mito fusion act: -0.5%; PLK1 PBD inh: 18.9µM*; KAT2A inh: -7.4%; VDR inh: inconclusive; GLS inhibitor: -19.1%

Results for Cc1ccc(S(=O)(=O)c2cc3cc(Br)ccc3oc2=O)cc1 ?
Mito fusion act: 5.7%; PLK1 PBD inh: -16.3%; KAT2A inh: 47.4%; VDR inh: -21.2%; GLS inhibitor: 2.6%; PKM2 activator: inconclusive

Results for O=C(O)c1ccc(-n2c(=O)c3ccccc3c3ccccc3c2=O)cc1 ?
Mito fusion act: 4.5%; PLK1 PBD inh: inconclusive; KAT2A inh: -6.7%; VDR inh: inconclusive; GLS inhibitor: 16.2%; PKM2 activator: -3.3%

What do the screens show for `COc1cc(C=C(c2nc3ccccc3s2)c2nc3ccccc3s2)cc(OC)c1O`?
Mito fusion act: 17.8µM*; PLK1 PBD inh: -5.8%; KAT2A inh: -9.9%; VDR inh: 5.0%; GLS inhibitor: -1.2%; PKM2 activator: 10.8%

How did COc1cccc(/C=C2\SC(=S)N(NS(=O)(=O)c3ccc(C)cc3)C2=O)c1OC do in these assays?
Mito fusion act: 5.01µM*; KAT2A inh: -7.1%
